This is a sample that favours compounds with a hit; in the whole collection about 0.87% have one here.
EPAC2 antagonist = blocks human EPAC2 exchange factor; EPAC2 GEF exchange of Rap1B-BODIPY-GDP, fluorescence; Potency, µM (highest dose often 114 µM), actives largely listed as inhibitors; 360,000 compounds, 0.18% hits; Q8WZA2; note: nearly all actives have a fitted effect of over 45% in size
Target sequence (Q8WZA2 whole entry, looked up): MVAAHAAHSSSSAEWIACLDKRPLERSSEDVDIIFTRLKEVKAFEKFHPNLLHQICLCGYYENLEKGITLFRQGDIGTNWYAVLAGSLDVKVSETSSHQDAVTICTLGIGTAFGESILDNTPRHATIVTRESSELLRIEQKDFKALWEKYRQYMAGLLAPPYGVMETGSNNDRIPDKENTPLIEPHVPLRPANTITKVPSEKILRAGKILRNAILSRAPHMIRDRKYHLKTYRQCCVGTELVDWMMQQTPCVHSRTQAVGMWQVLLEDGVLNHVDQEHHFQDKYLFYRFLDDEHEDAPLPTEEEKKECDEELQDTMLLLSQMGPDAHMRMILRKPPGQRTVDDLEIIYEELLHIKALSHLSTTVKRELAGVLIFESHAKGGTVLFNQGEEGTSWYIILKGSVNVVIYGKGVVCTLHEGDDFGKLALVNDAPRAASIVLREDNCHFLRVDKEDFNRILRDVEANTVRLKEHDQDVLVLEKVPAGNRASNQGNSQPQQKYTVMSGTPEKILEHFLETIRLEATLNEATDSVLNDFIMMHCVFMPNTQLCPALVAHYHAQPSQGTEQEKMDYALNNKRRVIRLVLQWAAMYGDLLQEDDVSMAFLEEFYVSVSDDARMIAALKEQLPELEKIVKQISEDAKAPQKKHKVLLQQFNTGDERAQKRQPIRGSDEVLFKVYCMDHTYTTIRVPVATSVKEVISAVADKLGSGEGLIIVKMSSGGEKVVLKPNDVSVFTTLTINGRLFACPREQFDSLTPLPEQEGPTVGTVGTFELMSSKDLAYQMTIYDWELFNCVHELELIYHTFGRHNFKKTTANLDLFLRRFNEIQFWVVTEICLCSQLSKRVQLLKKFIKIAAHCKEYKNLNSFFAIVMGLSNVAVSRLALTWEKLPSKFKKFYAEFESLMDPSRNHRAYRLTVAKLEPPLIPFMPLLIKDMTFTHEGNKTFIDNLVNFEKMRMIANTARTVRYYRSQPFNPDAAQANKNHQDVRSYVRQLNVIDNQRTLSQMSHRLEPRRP
FBPA coupling cs = counter-screen for Giardia aldolase inhibitors: coupling enzyme system; 290,000 compounds, 0.67% hits; coupling enzyme system counterscreen, AmpLite Red fluorescence; activity change, negative = inhibition, % at 58.2 µM, hits read low; AID 2472; in the data active = activity change below about -30%
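Activity here indicates interference with the coupling reaction, not aldolase inhibition. Compounds at 57.5 uM final met coupling enzymes for 10 min at RT; substrate and AmpLite Red detection followed, with a 525/598 nm fluorescence read after 20 min.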
EPAC2 agonist = agonists of human EPAC2 (RAPGEF4) | Q8WZA2 | EPAC2 activation, biochemical qHTS; response scale: 100% = 6.5 mM cAMP response | Potency, µM (top dose mostly 154 µM), actives largely listed as activators | 360,000 compounds, 0.079% hits; note: nearly all actives have a fitted effect of over 50% in size
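Guanine nucleotide exchange by EPAC2 is measured as reduced fluorescence of BODIPY-GDP once it is released from 250 nM Rap1B. Plates are read kinetically for 30 min at room temperature; results are scaled to 6.5 mM cAMP.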
EPAC1 agonist = agonists of human EPAC1. O95398. EPAC1 agonist qHTS, biochemical assay; response scale: 100% = response to 6.5 mM cAMP. Potency, µM (highest dose often 154 µM), actives largely listed as activators. 360,000 compounds, 0.073% hits. AID 720707; note: nearly all actives have a fitted effect of over 60% in size
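Normalized to 6.5 mM cAMP, activity reflects EPAC1-catalysed release of BODIPY-GDP from Rap1B, followed kinetically over 30 min at 480 nm excitation, 540 nm emission. Reaction contained 100 nM EPAC1, 250 nM Rap1B-BODIPY-GDP, 50 uM GDP.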
EPAC1 antagonist = blocks human EPAC1 exchange factor. O95398. 360,000 compounds, 0.14% hits. EPAC1 GEF assay, Rap1b-BODIPY-GDP exchange fluorescence. Potency, µM (series often up to 115 µM), usual class: inhibitors; note: nearly all actives have a fitted effect of over 50% in size
USP1-UAF1 inh = inhibitors of human USP1/UAF1 deubiquitinase; O94782; recombinant USP1/UAF1, Ub-Rhodamine cleavage fluorescence; Potency, µM (doses to about 57.1 µM), hits mostly inhibitors; 390,000 compounds, 0.23% hits; AID 743255; note: nearly all actives have a fitted effect of over 60% in size
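High-throughput fluorogenic screen: 1nM USP1/UAF1 complex, Ub-Rho substrate 150nM final, 50mM HEPES pH 7.8 with 0.5mM EDTA, 0.1 mg/ml BSA, 1mM TCEP and 0.01% Tween-20.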
Numbers stand for hits; 0 = inactive; ? = inconclusive; - = no result given; ! = a repeat was not active. Unless noted, calls come from the whole dose curve; as a rule, active = well fitted curve in the direction sought with a large enough effect; inconclusive = small, poorly fitted or top-dose-only effect, or another doubt; inactive = no such curve, though single readings can be large; an effect the other way counts as inactive or inconclusive.

SMILES	EPAC2 antagonist	FBPA coupling cs	EPAC2 agonist	EPAC1 agonist	EPAC1 antagonist	USP1-UAF1 inh
COCCn1c(N)c(C(=O)OCc2ccccc2)c2nc3ccccc3nc21	0	-37	0	0	0	0
O=C(Cc1c(Cl)cccc1Cl)Nc1ccc(S(=O)(=O)Nc2ncccn2)cc1	10µM	0	0	0	0	?
CCNC(=S)Nc1ccc(Cl)c([N+](=O)[O-])c1	0	0	0	0	0	0
CC(C)(C)c1ccc(C(=O)NNC(=O)CCC(=O)Nc2ccccc2)cc1	0	-	0	0	0	0
COc1ccc2c3c(cccc13)C(=O)CC2	0	0	112µM	100µM	0	?
CCOc1cc(/C=N/NC(=O)c2ccc(CN3CCOCC3)cc2)ccc1OC	0	0	0	0	0	?
O=C(O)c1cc2ccccc2c2c1C(=O)c1ccccc1-2	0	-	0	0	0	0
COc1ccc2c(c1)CCc1cc(C(=O)N3CCN(c4ccc(N5CCOCC5)nn4)CC3)sc1-2	0	-58.3	0	0	0	0
CN(C)c1cccc2c1c(NC(=O)Nc1ccccc1)nn2C	0	-31.0	0	0	0	?
COc1ccc(C(=O)Nc2ccccc2-c2nnn(CC(N)=O)n2)cc1	0	-	0	0	89µM	0
COc1cc(C(c2c(C)[nH][nH]c2=O)c2c(C)[nH][nH]c2=O)ccc1OCc1ccc([N+](=O)[O-])cc1	0	-35	0	0	0	0
O=C1C=C(c2c(O)ccc3ccccc23)c2ccccc2C1=O	?	-	0	0	35.5µM	28.2µM
CNC(=O)COC(=O)c1cc(F)c(F)cc1Cl	0	0	0	0	0	0
COc1ccc(CCNC(=O)c2ccc3nc(-c4ccco4)c(-c4ccco4)nc3c2)cc1OC	0	-33.1	0	0	?	0
O=c1c(-c2ccccc2)coc2cc(O)cc(O)c12	-	-35	-	-	-	-
CN(C)c1cncc(C(=O)O)c1	0	-55	0	0	0	0
Cc1ccc(C(=O)COC(=O)CCC(=O)Nc2ccc(Oc3ccccc3)cc2)cc1C	-	-	-	-	-	0
O=C(O)/C=C/c1ccc(O)c(O)c1	0	-30.4!	0	0	0	0
O=C1NC(=S)S/C1=C\c1cccc([N+](=O)[O-])c1	50µM	-	0	0	?	?
COc1ccccc1NC(=S)Nc1cccc2cnccc12	0	0	0	0	0	0
Oc1ccc(NCc2ccccc2OCc2ccccc2F)cc1	0	-52	0	0	79µM	?
COc1ccccc1C(=O)NC(=O)COC(=O)c1ccc(NC(=O)CC#N)cc1	0	-	0	0	0	0
CCn1cnc2sc(C(=O)Nc3ccccc3OC)c(C)c2c1=O	0	0	0	0	0	0
N=C(N)SCc1ccccn1	0	-80	0	0	0	0
O=C(Nc1cccs1)Nc1cccnc1Cl	0	0	0	0	0	0
SMILES	EPAC2 antagonist	FBPA coupling cs	EPAC2 agonist	EPAC1 agonist	EPAC1 antagonist	USP1-UAF1 inh
Cc1nn(C)c(C)c1CCNC(=O)Nc1ccccc1C(F)(F)F	-	-	-	-	-	0
O=C(/C=C/c1ccc([N+](=O)[O-])cc1)c1ccco1	0	0	0	0	0	0
Cc1cc(C)n(NC(=S)NC2CCCCC2)c(=O)c1C#N	0	0	0	0	0	0
CC(=O)NNC(=O)c1sc(=S)n2c1[nH]c(=O)c1sccc12	?	0	0	0	?	0
CCCCN(CC)CCNC(=O)Cn1cc2c(n1)-c1c(oc(C(=O)N3CCCC3)c1C)CC2	0	-31	0	0	0	?
COc1ccc2[nH]c(C)c(CCN(Cc3cccs3)C(=S)Nc3cccc(F)c3)c2c1	0	-43	0	0	0	0
O=S(=O)(c1ccc2nc(-c3ccco3)c(-c3ccco3)nc2c1)N1CCOCC1	0	-44.7	0	0	?	0
Oc1ccc(NCc2ccccc2OCc2ccccc2Cl)cc1	-	-	-	-	-	32µM
CCOC(=O)c1c(C)oc2c1c(C(c1ccncc1)N1CCOCC1)c(O)c1ccccc12 (stereo not given)	0	-48.2	0	0	0	?
CCCCCCOC(=O)C(C#N)c1nc2ccccc2nc1N1CCCCC1 (stereo not given)	0	0	0	112µM	0	0
CCCCC(=O)Nc1c(-c2ccc(OC)c(OC)c2)c(=O)c2ccccc2n1C	0	0	0	0	0	0
C=CCn1c(NC(=O)c2ccccc2Cl)c(C#N)c2nc3ccccc3nc21	?	-52	0	0	?	16µM
CCCN1C(=O)S/C(=C\c2ccc(N3CCOCC3)o2)C1=O	0	-50	?	?	0	25µM
Cc1ccc(-n2nc3c(c2NC(=O)C(C)(C)C)CSC3)c(C)c1	0	0	0	0	0	0
Cc1cc(=O)n2ccccc2c1C#N	0	0	0	0	0	0
O=S(=O)(O)c1ccc(O)c2cc(Nc3ccccc3)ccc12	?	-	0	0	10µM	12.6µM
CC(C)(C)NC(=O)COC(=O)c1cc(F)c(F)cc1Cl	0	-61	0	0	0	0
O=C(N/N=C/c1cccc([N+](=O)[O-])c1)c1ccccc1-n1cccc1	0	-38.2	0	0	0	0
O=C(CN1CCSC1=O)N1CCN(S(=O)(=O)c2ccc(F)cc2)CC1	0	-	0	0	0	0
CC(=O)Nc1ccc(NC(=O)c2ccc(S(=O)(=O)N3CCCCCC3)cc2)cc1	0	-	0	0	0	0
CCOC(=O)C1CCCN(c2nc3ccccc3nc2C(C#N)C(=O)OC(C)C)C1 (stereo not given)	0	0	0	0	89µM	0
COc1ccc(N2CCN(C(=O)c3cc(-c4cc(OC)ccc4OC)nc4ccccc34)CC2)cc1	0	0	0	0	0	?
N=C(N)SCc1ncccc1O	0	0	0	0	0	0
CC1=CC(C)(C)Nc2ccc(OC(=O)CN3C(=O)CCC3=O)cc21	0	-32	0	0	0	0
Cc1ccc(/C=C2\SC(=S)N(NS(=O)(=O)c3ccc(C)cc3)C2=O)cc1	44.7µM	0	0	0	?	0
O=C1C(Cl)=C(N2CCCCC2)C(=O)C(Cl)=C1c1cnc(N2CCCCC2)s1	0	-46	0	0	?	0
CCCCn1c(=O)[nH]c2nc3cc(N)ccc3nc2c1=O	0	-53	100µM	100µM	0	28µM
Cc1c(-n2cc(C(=O)c3cc(F)ccc3O)cc(C#N)c2=O)c(=O)n(-c2ccccc2)n1C	0	0	0	0	0	0
O=C(Nc1cccc(C(F)(F)F)c1)c1ccc2nc(-c3ccco3)c(-c3ccco3)nc2c1	?	-39.1	0	0	35.5µM	28.2µM
N#Cc1c(-c2ccc(F)cc2)cc(-c2ccccc2)nc1SCC(=O)NCC(=O)O	0	0	0	0	79µM	0
